Assay outcomes from PubChem BioAssay.
Hits are enriched below; roughly 9.4% of the tested compounds scored in any of these assays.
NPC1 promoter act – NPC1 promoter activation; 320,000 compounds, 2.4% hits; Huh7 NPC1 promoter luciferase reporter, 24 h; Potency, µM (highest dose often 9.22 µM), for inactives: top-dose activation, most hits filed as activators; also: % of control where 0% means no effect; nearly all actives have a fitted effect of over 60% in size
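Compounds in DMSO were transferred onto Huh7 NPC1-luciferase reporter cells pre-incubated 2 h; after 24 h at 37 °C, Amplite reagent was dispensed and luminescence recorded 10 min later.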
Rab9 promoter act – activates the Rab9 promoter; Huh7 Rab9 promoter-luciferase reporter, luminescence, 24 h; Potency, µM (titrated, usually from 9.22 µM), for inactives: top-dose activation, negative = inhibition, hits mostly activators; 320,000 compounds, 2.8% hits; AID 485297; also: % of control where 0% means no effect; nearly all actives have a fitted effect of over 60% in size
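Cell-based reporter: Huh7 stable for Rab9 promoter-driven luciferase, plated in reduced-serum medium with 10% FBS at 1500 cells/well, compound-treated 24 h at 37 °C, luminescence read after 10 min reagent.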
ELG1 DNA repair – blocks ELG1-dependent DNA repair in HEK293T cells. HEK293T ELG1-luciferase reporter, luminescence, 16 h; DNA damage induced by 5-fluorouridine. Potency, µM (doses to about 46.1 µM), for inactives: top-dose activity change, negative = inhibition, most hits filed as inhibitors. 330,000 compounds, 2.3% hits; also: % is scaled to controls: 0 for no effect and ±100 for the full control effect; nearly all actives have a fitted effect of over 55% in size
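Step one: seed 2,000 cells per well. Step two: pin-transfer compound or DMSO alongside 5-fluorouridine. Step three: incubate 16 hr, 37 °C, 5% CO2. Step four: add ONE-Glo, wait 30 min, read luminescence.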
ELG1 genotoxic – induces genotoxicity in HEK293T cells with luciferase-tagged ELG1. AID 504466. HEK293T ELG1-luciferase reporter, luminescence, 16 h. 330,000 compounds, 1.3% hits. Potency, µM (highest dose often 46 µM), without a hit: top-dose activity change, positive = activation, hits mostly activators; also: % of control where 0% means no effect; nearly all actives have a fitted effect of over 60% in size
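DMSO vehicle served as control against compound-treated ELG1-luciferase HEK293T cells; exposure lasted 16 hr at 37 °C and 5% CO2, followed by ONE-Glo luminescence detection after 30 min.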
FLuc modulator – counter-screen for miR-21 project: firefly luciferase inhibitors or activators; purified FLuc, Km substrates, luminescence inhibition; Potency, µM (top dose mostly 57.5 µM), inactives show top-dose activity change, negative = inhibition, usual class: inhibitors; 360,000 compounds, 6.9% hits; AID 588342;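 also: plate controls were vehicle for no effect and reference inhibitor for full effect; nearly all actives have a fitted effect of over 55% in size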
Target sequence (P08659 whole entry, looked up): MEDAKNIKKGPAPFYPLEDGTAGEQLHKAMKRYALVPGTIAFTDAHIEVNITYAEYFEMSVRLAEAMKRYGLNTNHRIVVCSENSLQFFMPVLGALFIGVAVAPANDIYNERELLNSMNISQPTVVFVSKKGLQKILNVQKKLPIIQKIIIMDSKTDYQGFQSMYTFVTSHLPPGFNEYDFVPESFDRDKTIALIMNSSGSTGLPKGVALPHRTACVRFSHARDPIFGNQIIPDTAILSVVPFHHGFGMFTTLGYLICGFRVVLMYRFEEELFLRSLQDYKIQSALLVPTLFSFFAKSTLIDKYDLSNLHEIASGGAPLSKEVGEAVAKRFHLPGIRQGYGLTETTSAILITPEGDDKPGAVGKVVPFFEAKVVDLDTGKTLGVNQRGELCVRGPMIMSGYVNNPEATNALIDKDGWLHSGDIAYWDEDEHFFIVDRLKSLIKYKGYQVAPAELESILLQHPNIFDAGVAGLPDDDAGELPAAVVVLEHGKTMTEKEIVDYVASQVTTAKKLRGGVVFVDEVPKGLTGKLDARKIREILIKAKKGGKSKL
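Purified P. pyralis luciferase (10nM final) with 10uM D-luciferin and 10uM ATP (Km levels) in 50mM Tris acetate pH 7.5, 10mM Mg acetate, 0.01% Tween-20, 0.05% BSA; qHTS 6-point titration, ~60 µM downward; luminescence read.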
SMN2 splice enh – enhancers of SMN2 splice variant expression. 210,000 compounds, 2.8% hits. HEK293 SMN2-luciferase splicing reporter, luminescence, 30-36 h. Potency, µM (doses to about 46.1 µM), for inactives: at the top dose activity change, positive = activation, actives largely listed as activators. AID 1458; also: % of control where 0% means no effect; nearly all actives have a fitted effect of over 55% in size
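qHTS luciferase splicing reporter: luminescence rises when SMN2 exon 7 is included in transfected HEK293 cells. Compound exposure lasted 30-36 h at 37C, with 4.5 mM final sodium butyrate as control, followed by a ONE-Glo read.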
ELG1 FLuc counter – luciferase inhibition in cell-free luciferin readout for ELG1 hits; shares compounds with ELG1 DNA repair; cell-free firefly luciferase luminescence counter-screen, ViewLux; Potency, µM (titrated, usually from 46.1 µM), for the others: at the highest dose activity change, negative = inhibition, hits mostly inhibitors; 350 compounds, 3% hits; AID 624247; also: % is scaled to controls: 0 for no effect and ±100 for the full control effect
ELG1 Luc conf – confirmation of human ELG1-dependent DNA repair inhibitors; shares compounds with ELG1 DNA repair; HEK293T ELG1-luciferase levels, luminescence; cells co-treated with 5-fluorouridine; Potency, µM (highest dose often 46.1 µM), inactives show top-dose activity change, negative = inhibition, hits mostly inhibitors; 670 compounds, 68% hits; AID 624248; also: % is scaled to controls: 0 for no effect and ±100 for the full control effect; nearly all actives have a fitted effect of over 55% in size
ELG1 MMS Luc – inhibits ELG1-dependent repair under MMS stimulation in HEK293T cells | 670 compounds, 53% hits | Potency, µM (top dose mostly 46.1 µM), for inactives: top-dose activity change, negative = inhibition, most hits filed as inhibitors | AID 624249 | HEK293T luciferase-tagged ELG1 level, MMS stimulated | shares compounds with ELG1 DNA repair; also: % is scaled to controls: 0 for no effect and ±100 for the full control effect; nearly all actives have a fitted effect of over 60% in size
ELG1 5FU viab – confirmation of ELG1 repair inhibitors: viability with 5FU. shares compounds with ELG1 DNA repair. cell viability with 5-FU, ELG1-dependent repair. Potency, µM (doses to about 46.1 µM), for inactives: at the top dose activity change, negative = viability loss, hits mostly cytotoxic. 670 tested, under 10 active. AID 624250;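 also: ELG1-luc HEK293T cells cotreated with 5-fluorouridine at 10 µM final; viability measured 16 h after compound addition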
ELG1 MMS viab – confirmation of ELG1 repair inhibitors: viability with MMS; shares compounds with ELG1 DNA repair; Cell viability with MMS, ELG1-dependent DNA repair; Potency, µM (doses to about 46.1 µM), for the others: top-dose activity change, negative = viability loss, actives largely listed as cytotoxic; 670 compounds, 33% hits;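 also: ELG1-luc HEK293T cells co-treated with 10 µM MMS; viability read 16 h after compound addition; % is scaled to controls: 0 for no effect and ±100 for the full control effect; nearly all actives have a fitted effect of over 60% in size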
ELG1 unstim viab – unstimulated viability counter-screen for ELG1 repair hits. 900 compounds, 8% hits. shares compounds with ELG1 DNA repair. Potency, µM (titrated, usually from 45.9 µM), inactives show at the top dose activity change, negative = loss of viability, hits mostly cytotoxic. cell viability counter-screen, unstimulated, luminescence;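 also: compound exposure lasted 16 hours before reading; % is scaled to controls: 0 for no effect and ±100 for the full control effect; nearly all actives have a fitted effect of over 55% in size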
FLuc enzyme – firefly luciferase inhibition counter-screen; shares compounds with ELG1 DNA repair; purified firefly luciferase, luminescence counter-screen; Potency, µM (highest dose often 57.5 µM), for inactives: top-dose activity, negative = inhibition, actives largely listed as inhibitors; 350 compounds, 10% hits; AID 624253; also: % is scaled to controls: 0 for no effect and ±100 for the full control effect
The depositor's hits bear a star; ? = inconclusive; . = no result shown; ! = not confirmed by another sample; [ ] = remark or other dose. Calls follow the shape of the dose curve; as a rule, active = well fitted curve in the direction sought with a large enough effect; inconclusive = small, poorly fitted or top-dose-only effect, or another doubt; inactive = no such curve, though single readings can be large; an effect the other way counts as inactive or inconclusive. Potency is read from the fitted curve at half-maximal effect.

SMILES | NPC1 promoter act | Rab9 promoter act | ELG1 DNA repair | ELG1 genotoxic | FLuc modulator | SMN2 splice enh | ELG1 unstim viab | others
Cn1c(COc2ccccc2O)[n+](C)c2ccccc21 | -3% | -2% | 2% | -3% | -2% | . | .
O=C(O)c1c(Cl)c(Cl)c(Cl)c(Cl)c1C(=O)Nc1ccc2cn[nH]c2c1 | . | . | . | . | . | -3%[9.22 µM] | .
COc1ccccc1NC(=O)c1cc2c(CO)cnc(C)c2oc1=Nc1ccc(OC)c(OC)c1 | -8% | -10% | 2.9µM* | -11% | 1% | . | ? | ELG1 Luc conf=0.89µM*;ELG1 MMS Luc=?;ELG1 5FU viab=?;ELG1 MMS viab=?
CCOc1ccc(/C=C/c2nc(C#N)c(NC(C)c3ccccc3)o2)cc1 (centres undefined) | . | . | . | . | -1% | -1% | .
O=c1cc(-c2ccccc2)oc2ccc(Br)cc12 | . | . | ? | ? | . | . | -14%
Cc1ccc(OCCn2c(C3CC(=O)N(Cc4ccc(F)cc4)C3)nc3ccccc32)c(C)c1 (centres undefined) | . | . | . | . | -7% | . | .
COc1ccc(-c2cc(C(F)F)n3ncc(C(=O)N4CCc5ccccc54)c3n2)cc1 | -41% | -42% | 0.52µM* | -14% | -3% | . | -11% | ELG1 FLuc counter=19%;ELG1 Luc conf=4.5µM*;ELG1 MMS Luc=?;ELG1 5FU viab=?;ELG1 MMS viab=?;FLuc enzyme=4%
CC(C)(C)OC(=O)C[C@@H]1C/C=C\C[C@@H](CC(=O)N[C@H](CO)Cc2ccccc2)C(=O)N2CCC[C@H]2COC1=O | . | . | 2.9µM* | -6% | . | . | ? | ELG1 Luc conf=?;ELG1 MMS Luc=?;ELG1 5FU viab=-2%;ELG1 MMS viab=-7%
O=C(Nc1ccc(S(=O)(=O)N2CCCCC2)cc1)c1ccc(F)cc1 | -1% | -8% | ? | -16% | -1% | . | .
Cc1cc(Br)ccc1NC(=O)CSc1c2c(nc3ccccc13)CCC2 | . | . | . | . | -12% | -34% | .
Cc1ccc(C(=O)NN=CC(=O)c2ccccc2)c(C)c1 | . | . | ? | 2.3µM* | . | . | -19%
CC(=O)Nc1ccc(N2C(=O)c3cccc4c(O)ccc(c34)C2=O)cc1 | 0% | 1% | 3% | 0% | ? | . | .
CC1=NN(c2ccccc2)C(=O)C1N=Nc1ccc(N)cc1 (centres undefined) | -8% | -12% | 26% | -3% | ? | -43% | .
Fc1ccc2cc(CCO[C@H]3CCCCO3)ncc2c1 | . | . | ? | ? | . | . | ?
COc1cccc2oc(-c3ccccc3)cc(=O)c12 | . | . | . | . | . | . | ?
O=C(O)CNC(=O)c1ccccc1 | 2% | -7% | 8% | -6% | 1% | . | .
Cc1nnc(N2CCN(c3ccccc3)CC2)c2c1nnn2Cc1ccc(F)cc1 | . | . | . | . | 1% | 7% | .
O=C(N/N=C/c1sc(N2CCOCC2)nc1-c1ccccc1)c1cccc(S(=O)(=O)N2CCOCC2)c1 | -38% | -43% | 4.6µM* | -11% | 0% | . | ? | ELG1 Luc conf=4µM*;ELG1 MMS Luc=6.3µM*;ELG1 5FU viab=0%;ELG1 MMS viab=?
Cc1cc(C(=O)COC(=O)c2ccc(F)cc2)c(C)n1C | . | . | ? | ? | . | . | ?
Cc1ccc2nc(-c3ccc(C)c(NC(=O)COc4ccc(Br)cc4)c3)oc2c1 | . | . | . | . | . | . | -1% | ELG1 FLuc counter=68%;FLuc enzyme=?
O=C(NCc1ccccc1Cl)NCc1noc2ccccc12 | . | . | . | . | -20% | . | .
O=C(c1cc2ccccc2[nH]1)c1cc2cc(O)ccc2[nH]1 | . | . | . | . | . | . | -1%
Cn1c(-c2nonc2N)nc2ccccc21 | 0% | -2% | -2% | -5% | 3% | . | .
